Reference: PubChem BioAssay (Tox21)
Records with an inconclusive call do not appear. A call without a number means that no potency is given here. Active and inactive are the calls of the source. Unless noted, calls come from the whole dose curve.

Assays:
[1] = Nuclear factor erythroid 2-related factor 2/antioxidant responsive element (Nrf2/ARE) small molecule agonists: qHTS cell viability counter screen in human keratinocytes (AID 1919968; active = well fitted cell-killing curve with a large enough effect in the repeat runs; note: nearly all actives have a fitted effect of over 55% in size)
Outline: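 Fluorescence read-out from CellTiter-Fluor after 1 h at 37 C. Wells held HaCaT-derived ARE-luciferase reporter cells (1,500/well) treated 23 h with DMSO-dissolved compounds. Run in the same wells as the luciferase agonist read.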

[2] = Nuclear factor erythroid 2-related factor 2/antioxidant responsive element (Nrf2/ARE) small molecule agonists: luciferase reporter gene qHTS assay in human keratinocytes (AID 1919969); note: nearly all actives have a fitted effect of over 35% in size; note: potency is the fitted concentration of half-maximal effect
[3] = target: Gonadotropin-releasing hormone receptor (Homo sapiens) (UniProt P30968); assay: Human gonadotropin-releasing hormone receptor (GnRHR) small molecule agonists, calcium flux assay in GnRHR-HEK293 cells (AID 1920063); note: nearly all actives have a fitted effect of over 35% in size
Chain of Gonadotropin-releasing hormone receptor (Homo sapiens) (P30968 whole entry, looked up): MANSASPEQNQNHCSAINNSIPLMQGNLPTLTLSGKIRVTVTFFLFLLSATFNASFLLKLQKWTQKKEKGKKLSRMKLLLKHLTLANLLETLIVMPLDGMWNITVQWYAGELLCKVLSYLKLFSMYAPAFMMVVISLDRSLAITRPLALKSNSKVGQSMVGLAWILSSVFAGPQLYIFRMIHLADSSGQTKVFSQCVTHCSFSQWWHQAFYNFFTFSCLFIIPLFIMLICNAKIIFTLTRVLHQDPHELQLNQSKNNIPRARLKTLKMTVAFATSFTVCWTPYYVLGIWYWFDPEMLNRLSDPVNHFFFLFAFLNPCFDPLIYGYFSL
Outline: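 Calcium-dye fluorescence, Ex/Em=480/540, recorded every 1 sec over 3 min after compound addition to GnRHR-HEK293 cells. Cells had been seeded 18 hours earlier and dye-loaded for 1 hour at 37 C. Fifteen concentrations, triplicates.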

[4] = p53 small molecule agonists, cell-based qHTS assay with human liver microsomes (AID 1963577)
Outline: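 Cells carrying a p53-responsive bla reporter were rested 5 h (37 C, 5% CO2) before compound transfer. Human liver microsomes plus NADPH, 0.5 mg/mL final apiece, supplied metabolism during the 16 h 37 C exposure.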

[5] = p53 small molecule agonists, cell-based qHTS assay with rat liver microsomes (AID 1963578)
Outline: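 Fluorescence from a beta-lactamase reporter under a p53 response element was measured after cells had been incubated 16 h at 37 C with test compound and rat liver microsomes plus NADPH (0.5 mg/mL final each).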

[6] = p53 small molecule agonists, cell-based qHTS assay with human liver microsomes: qHTS cell viability counter screen (AID 1963579); note: nearly all actives have a fitted effect of over 45% in size
Outline: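 Seed p53RE-bla cells at 4,000 per well; incubate 5 h at 37 C; add compound, human liver microsomes and NADPH; incubate 16 h at 37 C; add CellTiter-Glo; after 30 min at room temperature, read luminescence.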

[7] = p53 small molecule agonists, cell-based qHTS assay with rat liver microsomes: qHTS cell viability counter screen (AID 1963580); note: nearly all actives have a fitted effect of over 45% in size
Outline: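 Rat liver microsome (0.5 mg/mL final) and NADPH (0.5 mg/mL final) co-incubation with compounds for 16 h at 37 C on HCT-116 p53RE-bla cells; cytotoxicity taken from intracellular ATP luminescence.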

[8] = p53 small molecule agonists, cell-based qHTS assay: qHTS cell viability counter screen (AID 1963581); note: nearly all actives have a fitted effect of over 45% in size
Outline: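 Cytotoxicity read-out: ATP-based luminescence (CellTiter-Glo, 30 min RT) measured in the same wells as the p53 reporter assay, HCT-116 p53RE-bla cells, 16 h compound exposure at 37 C.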

[9] = p53 small molecule agonists, cell-based qHTS assay (AID 1963582; active = well fitted activation curve with a large enough effect in the signal ratio in the repeat runs, not every such curve was filed as active; the % refers to the signal ratio)
Outline: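 Fluorescence intensity read-out of a beta-lactamase reporter under a p53 response element. Cells were exposed to DMSO-dissolved compounds for 16 h at 37 C, then developed with FRET substrate for 2 h at RT.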

[10] = target: 5-hydroxytryptamine receptor 2A (Homo sapiens) (UniProt P28223); assay: 5-hydroxytryptamine receptor 2A (HTR2A) small molecule antagonists, cell-based qHTS assay (AID 1963586); note: nearly all actives have a fitted effect of over 45% in size
Chain of 5-hydroxytryptamine receptor 2A (Homo sapiens) (P28223 whole entry, looked up): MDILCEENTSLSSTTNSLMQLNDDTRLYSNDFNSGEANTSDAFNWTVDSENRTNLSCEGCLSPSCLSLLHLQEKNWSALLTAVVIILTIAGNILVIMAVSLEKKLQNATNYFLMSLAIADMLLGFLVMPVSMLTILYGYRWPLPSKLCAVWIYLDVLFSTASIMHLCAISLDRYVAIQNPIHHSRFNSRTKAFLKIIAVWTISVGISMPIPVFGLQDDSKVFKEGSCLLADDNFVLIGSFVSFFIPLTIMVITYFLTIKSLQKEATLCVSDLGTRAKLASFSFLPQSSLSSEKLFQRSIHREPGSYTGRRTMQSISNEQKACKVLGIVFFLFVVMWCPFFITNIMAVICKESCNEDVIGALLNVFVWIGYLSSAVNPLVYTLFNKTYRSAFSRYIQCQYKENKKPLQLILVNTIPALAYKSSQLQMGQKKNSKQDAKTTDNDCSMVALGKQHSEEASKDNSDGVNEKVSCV
Outline: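 CHO cells stably expressing human HTR2A were plated for 18 h at 37 C, then loaded with calcium dye for 1 h. Compounds were preincubated 5 min at room temperature before DOI (4 nM solution) was added. Kinetic fluorescence was read for 3 min.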

[11] = target: 5-hydroxytryptamine receptor 2A (Homo sapiens) (UniProt P28223); assay: 5-hydroxytryptamine receptor 2A (HTR2A) small molecule agonists, cell-based qHTS assay (AID 1963587); note: nearly all actives have a fitted effect of over 30% in size
Outline: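 Kinetic calcium-flux fluorescence (2 min, 1 sec intervals) after compound addition in agonist mode. HTR2A-CHO cells were cultured 18 h, then dye-loaded 1 h at 37 C.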

[12] = target: Muscarinic acetylcholine receptor M1 (Homo sapiens) (UniProt P11229); assay: Cholinergic receptor muscarinic 1 (CHRM1) small molecule antagonists, cell-based qHTS assay (AID 1963588); note: nearly all actives have a fitted effect of over 40% in size
Chain of Muscarinic acetylcholine receptor M1 (Homo sapiens) (P11229 whole entry, looked up): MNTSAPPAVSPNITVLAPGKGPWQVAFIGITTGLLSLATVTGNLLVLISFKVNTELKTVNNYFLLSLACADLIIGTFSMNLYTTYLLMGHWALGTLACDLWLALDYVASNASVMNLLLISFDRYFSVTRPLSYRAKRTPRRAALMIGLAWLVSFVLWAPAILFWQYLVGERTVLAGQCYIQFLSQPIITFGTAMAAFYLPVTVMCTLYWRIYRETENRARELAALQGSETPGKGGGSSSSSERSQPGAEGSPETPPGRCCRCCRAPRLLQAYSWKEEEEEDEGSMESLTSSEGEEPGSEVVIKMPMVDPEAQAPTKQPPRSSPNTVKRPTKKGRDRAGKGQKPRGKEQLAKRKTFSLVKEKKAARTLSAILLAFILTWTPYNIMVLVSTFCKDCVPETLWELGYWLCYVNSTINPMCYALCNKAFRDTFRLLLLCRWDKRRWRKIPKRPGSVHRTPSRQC
Outline: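 Compounds were tested at 15 concentrations in three independent runs. Dye-loaded CHRM1-CHO cells were exposed 5 min at room temperature before stimulation by acetylcholine added at 50nM. Intracellular calcium was read kinetically on FDSS for 3 min.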

[13] = target: Muscarinic acetylcholine receptor M1 (Homo sapiens) (UniProt P11229); assay: Cholinergic receptor muscarinic 1 (CHRM1) small molecule agonists, cell-based qHTS assay (AID 1963589); note: nearly all actives have a fitted effect of over 35% in size
Outline: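 Calcium flux read-out: kinetic fluorescence at 1 sec intervals after pin-tool compound addition to dye-loaded CHRM1-CHO cells (human M1). Agonist mode; 15 concentrations tested in triplicate independent runs.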

[14] = cAMP Responsive Elements (CRE) small molecule agonists, cell-based qHTS assay (AID 1963590)
Outline: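 Beta-lactamase reporter readout: LiveBLAzer B/G FRET substrate, 2 h at room temperature, added after 3 h compound treatment of CRE-bla HEK 293T cells at 37 C/5% CO2.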

[15] = cAMP Responsive Elements (CRE) small molecule antagonists, cell-based qHTS assay (AID 1963591; active = well fitted inhibition curve with a large enough effect in the signal ratio in the repeat runs, not every such curve was filed as active; the % refers to the signal ratio)
Outline: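 HEK293T CRE-bla; 18 h preincubation; compound pin-transfer; NKH477 0.25 uM final, 3 h, 37 C; LiveBLAzer FRET substrate 2 h RT.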

[16] = target: Beta-2 adrenergic receptor (Homo sapiens) (UniProt P07550); assay: Adrenergic beta2 receptor (ADRB2) small molecule antagonists, cell-based qHTS assay (AID 1963592); note: series mostly up to about 92 µM; nearly all actives have a fitted effect of over 50% in size
Chain of Beta-2 adrenergic receptor (Homo sapiens) (P07550 whole entry, looked up): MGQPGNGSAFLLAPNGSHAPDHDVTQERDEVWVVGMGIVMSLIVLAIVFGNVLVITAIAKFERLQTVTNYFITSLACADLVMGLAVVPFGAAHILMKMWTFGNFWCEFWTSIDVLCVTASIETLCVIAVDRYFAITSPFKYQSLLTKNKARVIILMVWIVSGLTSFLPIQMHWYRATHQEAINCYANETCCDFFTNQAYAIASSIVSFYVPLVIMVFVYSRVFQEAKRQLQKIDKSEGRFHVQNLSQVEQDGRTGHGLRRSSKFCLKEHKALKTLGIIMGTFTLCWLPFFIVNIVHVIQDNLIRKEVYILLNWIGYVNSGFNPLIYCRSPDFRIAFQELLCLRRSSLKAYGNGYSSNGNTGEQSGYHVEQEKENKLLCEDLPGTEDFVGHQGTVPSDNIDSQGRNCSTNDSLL
Outline: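 Assay format: CHO-ADRB2 cells, 18-20hr seeding at 37C/5% CO2, then compound plus 1nM isoproterenol agonist mix for 0.5hr RT. Homogeneous time-resolved fluorescence cAMP detection after 1hr, expressed as 665/615 nm ratio.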

[17] = target: D(2) dopamine receptor (Homo sapiens) (UniProt P14416); assay: Dopamine D2 receptor (DRD2) small molecule agonists, cell-based qHTS assay (AID 1963594); note: nearly all actives have a fitted effect of over 35% in size
Chain of D(2) dopamine receptor (Homo sapiens) (P14416 whole entry, looked up): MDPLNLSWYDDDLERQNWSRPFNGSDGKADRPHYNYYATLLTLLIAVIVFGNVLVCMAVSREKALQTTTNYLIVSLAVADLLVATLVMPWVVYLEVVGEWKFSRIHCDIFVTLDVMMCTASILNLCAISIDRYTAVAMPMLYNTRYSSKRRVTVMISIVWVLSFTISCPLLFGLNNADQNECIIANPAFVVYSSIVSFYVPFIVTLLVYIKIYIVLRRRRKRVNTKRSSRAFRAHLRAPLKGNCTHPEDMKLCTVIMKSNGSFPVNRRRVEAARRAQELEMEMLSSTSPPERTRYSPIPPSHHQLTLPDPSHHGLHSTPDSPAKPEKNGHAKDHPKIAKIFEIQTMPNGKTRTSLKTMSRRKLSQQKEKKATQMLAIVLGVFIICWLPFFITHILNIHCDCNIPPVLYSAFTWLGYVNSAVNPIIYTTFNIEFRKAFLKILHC
Outline: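 cAMP accumulation in DRD2-HEK293 cells measured by HTRF after 1 h detection; compounds added 10 min before NKH477 (200nM […]) forskolin-analogue stimulation, 30 min at room temperature, with Ro20-1724 present at 0.1 mM final.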

[18] = target: D(2) dopamine receptor (Homo sapiens) (UniProt P14416); assay: Dopamine D2 receptor (DRD2) small molecule antagonists, cell-based qHTS assay (AID 1963595; active = well fitted inhibition curve with a large enough effect in the signal ratio in the repeat runs, with a control signal flat; the % refers to the signal ratio)
Outline: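 Human DRD2 antagonist qHTS measuring cAMP by HTRF. The cells are exposed to compound for 10 min, then to NKH477 (200 nM) and quinpirole (12 nM) for 30 min at RT, with Ro20-1724 (0.1 mM) present throughout.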

[19] = target: Beta-2 adrenergic receptor (Homo sapiens) (UniProt P07550); assay: Adrenergic beta2 receptor (ADRB2) small molecule agonists, cell-based qHTS assay (AID 1963593);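 note: CHO cells stably overexpressing human ADRB2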
Outline: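 CHO cells stably over-expressing ADRB2 were plated overnight at 37C, then dosed with compounds plus a stimulation mix containing 100uM IBMX and 25uM Ro-20-1724 for 0.5hr at room temperature. cAMP was measured by HTRF competition, 1hr.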

Row | SMILES | Potency [1] | Potency [2] | Potency [3] | Potency [4] | Potency [5] | Potency [6] | Potency [7] | Potency [8] | Potency [9] | Potency [10] | Potency [11] | Potency [12] | Potency [13] | Potency [14] | Potency [15] | Potency [16] | Potency [17] | Potency [18] | Potency [19]
1 | CCC(C)C1N=C(C)C(C)S1 (stereo not given) | inactive | inactive | inactive | inactive | inactive | inactive | inactive | inactive | inactive | inactive | inactive | inactive | inactive | inactive | inactive | inactive | inactive | inactive | 
2 | O=Cc1ccc(C(=O)O)cc1 | inactive | inactive | inactive | inactive | inactive | inactive | inactive | inactive | inactive | inactive | inactive | inactive | inactive | inactive | inactive | inactive | inactive | inactive | inactive
3 | C(=C\c1ccccc1)/c1ccccc1 | inactive | inactive | inactive | inactive | inactive | inactive | inactive | inactive | inactive |  | inactive | inactive | inactive | inactive | inactive | inactive | inactive | inactive | inactive
4 | COc1cccc(OC)c1C(=O)O | inactive | inactive | inactive | inactive | inactive | inactive | inactive | inactive | inactive | inactive | inactive | inactive | inactive | inactive | inactive | inactive | inactive | inactive | inactive
5 | CN1CCCC1=O | inactive | inactive | inactive | inactive | inactive | inactive | inactive | inactive | inactive | inactive | inactive | inactive | inactive | inactive | inactive | inactive | inactive | inactive | 
6 | CC(C)c1cc2c(cc1S(=O)(=O)O)[C@@]1(C)CCC[C@@](C)(C(=O)O)[C@@H]1CC2 | inactive | inactive | inactive | inactive | inactive | inactive | inactive | inactive | inactive |  |  | inactive | inactive | inactive | inactive | inactive | inactive | inactive | inactive
7 | Cc1c(C(=O)c2c[nH]n(C)c2=O)ccc(S(C)(=O)=O)c1C1=NOCC1 | inactive | inactive | inactive | inactive | inactive | inactive | inactive | inactive | inactive | inactive | inactive | inactive | inactive | inactive | inactive | inactive |  | inactive | inactive
8 | CC1(C)C(=O)N(Br)C(=O)N1Cl | inactive | inactive | inactive | inactive | inactive | inactive | inactive | inactive | inactive | inactive | inactive | inactive | inactive | inactive | inactive | inactive | inactive | inactive | 
9 | FC(F)(F)C(F)(F)C(F)(F)C(F)(F)C(F)(F)C(F)(F)CCI | inactive | inactive | inactive | inactive | inactive | inactive | inactive | inactive | inactive | inactive | inactive | inactive | inactive | inactive | inactive | inactive | inactive | inactive | inactive
10 | Nc1cc(-c2ccncc2)c[nH]c1=O | inactive | inactive | inactive | inactive | inactive | inactive | inactive | inactive | inactive |  |  |  |  | inactive | inactive | inactive | inactive | inactive | inactive
11 | CCOc1cc(NC(C)=O)ccc1C(=O)OC | inactive | inactive | inactive | inactive | inactive | inactive | inactive | inactive | inactive | inactive | inactive | inactive | inactive | inactive | inactive | inactive | inactive | inactive | inactive
12 | O=[N+]([O-])c1cncn1CCN1CCOCC1 | inactive | inactive | inactive | inactive | inactive | inactive | inactive | inactive | inactive |  | inactive | inactive |  | inactive | inactive | inactive | inactive | inactive | inactive
13 | C=CC(=O)CC | inactive | inactive | inactive | inactive | inactive | inactive | inactive | inactive | inactive | inactive | inactive | inactive | inactive | inactive | inactive | inactive | inactive | inactive | inactive
14 | COCCCOc1ccnc(CS(=O)c2nc3ccccc3[nH]2)c1C (stereo not given) | inactive | 30.5 µM (active) | inactive | inactive | inactive | inactive | inactive | inactive | inactive |  |  |  |  | inactive | inactive | inactive | inactive | inactive | inactive
15 | Cc1cc(C)c(C)c(O)c1 | inactive | inactive | inactive | inactive | inactive | inactive | inactive | inactive | inactive | inactive | inactive | inactive | inactive | inactive | inactive | inactive |  | inactive | inactive
16 | CC(C)Nc1ccccc1 | inactive | inactive | inactive | inactive | inactive | inactive | inactive | inactive | inactive | inactive | inactive | inactive | inactive | inactive |  | inactive | inactive | inactive | inactive
